# Results: ChEMBL document CHEMBL3988442, “University of Dundee, Small-Polar-MMV Screening Library” (2021)
# Hit rate of the full screen: of about 69,000 compounds, about 1,000 (1.4%) showed an effect of 50% or more. Only a selection was taken, and strong results are over-represented in it overall.
# Test system: Leishmania donovani
# Test: Leishmania intramacrophage assay
# Assay type: functional, organism-based
# Parameters: scale not given: in the data most compounds retested in dose-response had high values
compound,measurement,setting,value
Cc1noc(CSc2ccc(C(F)(F)F)cn2)n1,Percent Effect,"30.3 µM, […]",27.73%
CCCc1nc(C)c(C(=O)NCCn2ccnc2)s1,Percent Effect,"30.3 µM, […]",-7.791%
CCOc1ccc(Cl)cc1C1CCCN1.Cl (stereo not drawn),Percent Effect,"30 µM, 30.03 µM",7.031%
Cl.Cl.Clc1cccc(C[C@@H]2NCCC[C@@H]2Nc2ccccc2)c1,Percent Effect,"30.3 µM, […]",98.87%
Cl.Cl.Clc1cccc(C[C@@H]2NCCC[C@@H]2Nc2cccc(Cl)c2)c1,Percent Effect,"30.3 µM, […]",98%
O=C(C[S+]([O-])Cc1cccc(Cl)c1)NC1CCCC1 (stereo not drawn),Percent Effect,"30.3 µM, […]",13.89%
O=C(Cc1cccc(Cl)c1)N[C@@H]1CCNC[C@H]1O,Percent Effect,"30 µM, 30.03 µM",-4.847%
O=C(NCCc1cccc(Cl)c1)C1CCOCC1,Percent Effect,"30.3 µM, […]",-10.81%
Cl.O=C(OCC1CCCN1)c1cccc(NC(=O)c2ccco2)c1 (stereo not drawn),Percent Effect,"30.3 µM, […]",19.64%
Cl.Clc1cccc(N[C@H]2CCCN[C@H]2Cc2ccccc2)c1,Percent Effect,"30.3 µM, […]",98.49%
O=C1NCCCc2[nH]c(Cc3cccc(Cl)c3)nc21,Percent Effect,"30.3 µM, […]",16.75%
CCn1cc2c(n1)C(COC)CN(Cc1ccccn1)C2 (stereo not drawn),Percent Effect,"30 µM, 30.03 µM",-30.8%
O=C(c1csc(-c2ncccn2)n1)N1CCN(C2CCCC2)CC1,Percent Effect,"30.3 µM, […]",15.8%
COc1cc(N2C[C@@H]3COC[C@]3(COc3ccccn3)C2)ncn1.O=C(O)C(F)(F)F.O=C(O)C(F)(F)F,Percent Effect,"30.3 µM, […]",12.8%
N#Cc1ccc(OC[C@]23COC[C@H]2CN(c2ncccn2)C3)nc1,Percent Effect,"30.3 µM, […]",-11.64%
COc1cc(N2C[C@@H]3COC[C@]3(COc3ccc(C#N)cn3)C2)ncn1,Percent Effect,"30 µM, 30.03 µM",56.85%
Cc1csc(NC(=O)[C@@H]2C[C@H]3[C@H](CCN3S(C)(=O)=O)O2)n1,Percent Effect,"30.3 µM, […]",37.69%
CCOCCNc1nc(C2CCCC2)nc2c1cnn2C,Percent Effect,"30 µM, 30.03 µM",33.9%
Cn1ncc2c(NCCCOc3cccnc3)nc(C3CCCC3)nc21,Percent Effect,"30.3 µM, […]",7.938%
Cn1ncc2c(NCCOc3ccc(F)cc3)nc(C3CCCC3)nc21,Percent Effect,"30 µM, 30.03 µM",50.15%
CC[C@H]1CN(C(=O)C2CC2)CC[C@H]1CC(=O)NCCN1CCOCC1,Percent Effect,"30.3 µM, […]",-123.3%
CN(Cc1n[nH]c2c1CCCC2)C(=O)c1cccc(CCC(C)(C)O)c1,Percent Effect,"30.3 µM, […]",22.46%
CN(Cc1cc[nH]n1)C(=O)c1cccc(CCC(C)(C)O)c1,Percent Effect,"30 µM, 30.03 µM",14.32%
CN(Cc1n[nH]c2c1CCC2)C(=O)c1cccc(CCC(C)(C)O)c1,Percent Effect,"30.3 µM, […]",57.38%
N#Cc1ccc(CN2CCN(C(=O)c3cc(C4CC4)[nH]n3)CC2)cc1,Percent Effect,"30 µM, 30.03 µM",47.32%
CC(C)(C)CN(CCC#N)C(=O)c1cccc(CN2CCCC2)c1,Percent Effect,"30.3 µM, […]",15.51%
Cc1cccnc1C(=O)N1CCCC(c2[nH]ncc2S(C)(=O)=O)C1 (stereo not drawn),Percent Effect,"30 µM, 30.03 µM",-23.25%
CC(=O)N1CC[C@]2(O)CCN(Cc3nc(C)c[nH]3)C[C@@H]2C1,Percent Effect,"30.3 µM, […]",3.766%
O=C(C1CCCC1)N1C[C@@H]2CCN(c3cnccn3)C[C@@H]2C1.O=C(O)C(F)(F)F,Percent Effect,"30.3 µM, […]",10.31%
O=C(O)C(F)(F)F.c1cnc(N2C[C@H]3CCN(CC4CC4)C[C@H]3C2)cn1,Percent Effect,"30.3 µM, […]",30.4%
O=C(O)C(F)(F)F.O=C(O)C(F)(F)F.c1cnc(N2C[C@H]3CCN(CCN4CCCC4)C[C@H]3C2)cn1,Percent Effect,"30.3 µM, […]",50.81%
COC(=O)c1ccc(OC)c(OC23CCCN(CC2)C3)c1 (stereo not drawn),Percent Effect,"30.3 µM, […]",-2.222%
COc1ccc(SCC2CNc3nc4ccccc4c(=O)n32)cc1 (stereo not drawn),Percent Effect,"30.3 µM, […]",24.33%
O=C(NCCNc1ccc(C(F)(F)F)cn1)c1ccc(F)cc1Cl,Percent Effect,30 µM,35.81%
Cc1nccn1CCC1CCCCN1Cc1ccncc1 (stereo not drawn),Percent Effect,"30 µM, 30.03 µM",14.55%
Cc1cc2c(cc1CN1CCCCC1CCn1ccnc1C)OCO2 (stereo not drawn),Percent Effect,"30.3 µM, […]",16.68%
Cc1nccn1CCC1CCCCN1Cc1ccc(O)cc1Cl (stereo not drawn),Percent Effect,"30.3 µM, […]",62.65%
COc1ccccc1CCN1CCCC(CN(C)Cc2c[nH]c(C)n2)C1 (stereo not drawn),Percent Effect,"30.3 µM, […]",23.77%
COc1ccc(CCN2CCCC(CN(C)Cc3ccc(C)o3)C2)cc1 (stereo not drawn),Percent Effect,"30 µM, 30.03 µM",48.36%
COc1ccccc1CCN1CCCC(CN(C)Cc2ccc(C)o2)C1 (stereo not drawn),Percent Effect,"30.3 µM, […]",51.06%
CN(C)S(=O)(=O)N1CCC(Oc2ccc(C#N)cc2)CC1,Percent Effect,"30 µM, 30.03 µM",23.32%
CN(C)CCNC(=O)CCn1ncc2c(Cl)cccc21,Percent Effect,"30.3 µM, […]",55.96%
COCCNC(=O)CCn1ncc2c(Cl)cccc21,Percent Effect,"30.3 µM, […]",-81.24%
CN(C)C(=O)CNC(=O)CCn1ncc2c(Cl)cccc21,Percent Effect,"30 µM, 30.03 µM",13.94%
CCN(CC)CC(=O)NCc1cccnc1-n1cnc2ccccc21,Percent Effect,"30.3 µM, […]",12.53%
Cc1nc(CNc2ccc(C(=O)NCc3ccco3)cc2C)no1,Percent Effect,"30.3 µM, […]",3.169%
COc1cc(N2CC[C@H](O)[C@@H]2Cc2cccnc2)ncn1,Percent Effect,"30.3 µM, […]",5.968%
COc1cc(N2CC[C@@H](O)[C@@H]2Cc2ccccc2)ncn1,Percent Effect,"30.3 µM, […]",51.86%
